Screening data as filed in PubChem.
Shown are actives, neighbours in structure and some others; about 11% of the full set was active somewhere.
ALDH1A1 inh: inhibitors of human aldehyde dehydrogenase 1A1; Potency, µM (highest dose often 75.3 µM), usual class: inhibitors; Purified ALDH1A1, NADH fluorescence, propionaldehyde substrate; hit rate 7.3% among 220,000; AID 1030; active = well fitted inhibition curve with a large enough effect, not every such curve was filed as active; inconclusive = small, poorly fitted or top-dose-only effect, or another doubt; inactive = no such curve, though single readings can be large or run the other way
Target sequence (P00352 whole entry, looked up): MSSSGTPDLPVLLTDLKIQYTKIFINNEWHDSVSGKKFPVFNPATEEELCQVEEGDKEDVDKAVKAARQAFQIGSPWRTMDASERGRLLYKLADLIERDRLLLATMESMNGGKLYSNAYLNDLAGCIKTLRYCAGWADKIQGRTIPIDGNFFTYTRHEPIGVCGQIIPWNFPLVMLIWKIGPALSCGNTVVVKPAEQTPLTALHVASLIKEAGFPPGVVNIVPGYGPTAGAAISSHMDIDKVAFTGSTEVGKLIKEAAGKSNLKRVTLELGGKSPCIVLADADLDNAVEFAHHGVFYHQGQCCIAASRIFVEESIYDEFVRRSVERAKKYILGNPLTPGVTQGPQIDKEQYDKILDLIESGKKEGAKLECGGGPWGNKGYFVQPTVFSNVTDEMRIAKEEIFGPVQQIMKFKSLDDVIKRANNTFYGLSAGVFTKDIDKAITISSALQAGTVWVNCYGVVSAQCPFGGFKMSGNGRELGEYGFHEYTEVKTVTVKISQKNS
PNC assembly inh: perinucleolar compartment assembly inhibition | PC3M PTB-GFP, PNC prevalence imaging, 16 h; active compounds read low | AID 2417 | hit rate 3.1% among 140,000 | activity change (PNC), negative = inhibition, % at 10 µM;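 active = readout at or below -70, meaning at least 70% loss of cells showing the perinucleolar compartment, a nuclear body marking cancer cells; inconclusive = readout between -30 and a set limit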
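PC3M cells stably expressing PTB-GFP, 750–1000 cells/well, treated 16 h at 37 °C with compound (23 nl of library stock), in duplicate. After paraformaldehyde fixation and Hoechst stain, imaged at 20x; PNC prevalence scored by image analysis.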
HttQ103 aggreg: inhibitors of mutant huntingtin aggregate formation in PC12 cells; hit rate 1.1% among 220,000; PC12 HttQ103-GFP aggregates, Acumen cytometry, 40 h; Potency, µM (titrated, usually from 46.1 µM), usual class: inhibitors; note: nearly all actives have a fitted effect of over 60% in size
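Inducible Q103 Huntingtin exon 1–GFP PC12 line, 1500 cells/well in phenol red free DMEM with 5% equine and 5% calf serum. Tebufenozide 100 nM induced expression; compounds titrated; aggregates quantified by cytometry.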
HPGD block: blocks human HPGD enzyme activity; purified HPGD, NADH fluorescence kinetic, PGE2 substrate; AID 894; Potency, µM, hits mostly inhibitors; P15428; hit rate 4.3% among 150,000; active = well fitted inhibition curve with a large enough effect, not every such curve was filed as active; inconclusive = small, poorly fitted or top-dose-only effect, or another doubt; inactive = no such curve, though single readings can be large or run the other way
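NADH formation kinetics: reaction with 30 uM PGE2 and 1 mM NAD+ (final), 20 nM enzyme, Tris-HCl pH 8 with Tween 20, after 15 min compound preincubation at room temperature. Fluorescence change, last versus first of five reads.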
CBFb-RUNX1 inh: blocks binding between human CBF-beta and RUNX1 | Q01196+Q13951 | AlphaScreen CBFb-His/RUNX1-biotin binding, biochemical | Potency, µM (top dose mostly 59.8 µM), hits mostly inhibitors | 230,000 tested, under 10 active
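Bead-based AlphaScreen assay; binding partners His-tagged CBF-beta and biotinylated RUNX1 at 30 nM each. Compound exposure 15 min after a 20-min protein preincubation; bead step 90 min; all steps at room temperature.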
HTT ATP protect: protects HTT-Q103 PC12 cells, measured by ATP; PC12 HTT-Q103 induced, cytoprotection, ATP luminescence, 40 h; Potency, µM (titrated, usually from 56.4 µM), most hits filed as activators; hit rate 0.14% among 230,000; note: nearly all actives have a fitted effect of over 45% in size
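Quantitative HTS on tebufenozide-induced (100 nM) PC12 cells expressing HTTQ103 exon 1–GFP; compounds tested as a concentration series; survival measured via cellular ATP.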
A number is an active result; 0 = inactive; ? = inconclusive; - = not tested or not shown; [ ] = another dose, or the depositor's remark. Unless noted, calls come from the whole dose curve; as a rule, active = well fitted curve in the direction sought with a large enough effect; inconclusive = small, poorly fitted or top-dose-only effect, or another doubt; inactive = no such curve, though single readings can be large; an effect the other way counts as inactive or inconclusive.

SMILES	ALDH1A1 inh	PNC assembly inh	HttQ103 aggreg	HPGD block	CBFb-RUNX1 inh	HTT ATP protect
Cc1ccc(S(=O)(=O)/N=C/c2ccc(N(C)C)cc2)cc1	12.6µM	0	0	0	0	0[10 µM]
NCC1O[C@@H](OC2C(N)C[C@H](N)[C@@H](O[C@H]3OC(CO)C(O)C(N)C3O)C2O)C(O)C(O)C1O (some centres undefined)	0	-	-	0	0	0
Cc1ccc(NC(=O)COC(=O)C(NS(=O)(=O)c2ccc(Cl)cc2)C(C)O)cc1C (centres undefined)	1.26µM	?	0	0	0	0[10 µM]
CCC(=O)Nc1ccc(Br)c(Cl)c1	0	?	0	0	0	0[0.074 µM]
Cc1ccccc1CSc1nc2c(c(=O)[nH]1)CCCC2	0	0	0	4µM	0	0
CCCCN=C1NN=C(c2ccc(C)c(C)c2)CS1	20µM	-	0	-	?	0
CCSc1nc2ccccc2n1S(=O)(=O)c1ccccc1	0	0	0	0	0	0
CCOC(=O)C(N)CSC1CC(=O)N(c2ccc(C(=O)OC)cc2)C1=O (centres undefined)	7.1µM	0	0	0	0	0
CC(=O)C(Sc1nn(C)c(=S)s1)C(=O)Nc1ccccc1 (centres undefined)	4.47µM	0	0	?	0	0[0.074 µM]
O=C1[C@H]2[C@H]3[C@H](O)[C@H](O)C/C(=N/OC[C@@H](O)COCc4ccco4)[C@@H]3CC[C@@H]2C(=O)N1Cc1ccccc1	0[13.5 µM]	-	-	-	0[13.1 µM]	0[10 µM]
Cc1cc2c(c(=O)o1)C(C1C=CCCC1)C(C#N)=C(N)O2 (centres undefined)	7.9µM	0	0	28µM	0	0
Oc1ccc(Cc2cc(Cl)cc(Cl)c2O)cc1Cl	0[13.5 µM]	-	-	0	-	0[10 µM]
COc1cc(S(=O)(=O)N2CCOCC2)cc(C(=O)c2nccn2C)c1OC	0	-88	0	0	0	0[10 µM]
CC1=CC(=C2C(=O)c3ccccc3C2=O)C=C(C)N1Cc1ccco1	7.94µM	0	0	0	0	0
CCC1OC(=O)CC(O)C(C)[C@@H](O[C@@H]2OC(C)[C@H](O[C@@H]3C[C@@](C)(O)C(O)C(C)O3)C(N(C)C)C2O)[C@H](CC=O)CC(C)C(=O)/C=C/C(C)=C/[C@@H]1COC1OC(C)C(O)C(OC)[C@@H]1OC (some centres undefined)	0	-	0	0	0	0
CCOC(=O)C1=NO[C@@]2(C=C(Br)C3(OCCCO3)[C@H]3O[C@H]32)C1	0[13.5 µM]	-	-	-	0[13.1 µM]	0[10 µM]
CCC1OC(=O)C(C)[C@@H](O[C@H]2C[C@@](C)(OC)C(O)C(C)O2)C(C)[C@@H](O[C@@H]2OC(C)CC(N(C)C)C2O)[C@@](C)(O)CC(C)CN(C)C(C)C(O)[C@]1(C)O (some centres undefined)	0	-	-	0	0	?
Cc1cccc(CNc2ncncc2-c2ccccc2Cl)c1	0	-	-	-	-	0
O=C1NC(c2cccc([N+](=O)[O-])c2)Oc2ccccc21 (centres undefined)	0	-	0	-	0	0
CCOc1cc(C=O)cc(Cl)c1OCC(N)=O	7.08µM	-	0	-	0	-
CCOCCCNC(=S)Nc1ccc(S(N)(=O)=O)cc1	0	0	0	14.1µM	0	-
Cc1nc(SCC(=O)Nc2ccnc3ccccc23)n[nH]1	17.8µM	0	0[1.84 µM]	0	0	0
C=CCN1C(=O)/C(=c2\sc3nc(=O)c(Cc4ccccc4Cl)nn3c2=O)c2ccccc21	3.5µM	-	0[9.22 µM]	-	0	0[10 µM]
CCS(=O)(=O)c1ccc2oc(SCC(=O)NC(C)C3CC4CCC3C4)nc2c1 (centres undefined)	0	0	0	0	0	0
O=C1C2CC=CCC2C(=O)N1c1cccc(OS(=O)(=O)c2ccc3ccccc3c2)c1 (centres undefined)	?	0	0	0	0	0[10 µM]
SMILES	ALDH1A1 inh	PNC assembly inh	HttQ103 aggreg	HPGD block	CBFb-RUNX1 inh	HTT ATP protect
CN(C)C=Nc1ncc2c([nH]c3ccccc32)c1C#N	?	0	6.3µM	0	0	0
COC(=O)c1c(NC(=O)C2CC(=O)NN2Cc2ccccc2)sc(C)c1C (centres undefined)	?	0	0	0	0	0
O=C(NCCOCCOCCNC(=O)c1ccccc1)c1ccccc1	0	-	0	-	0	0
CN(C)S(=O)(=O)c1ccc(=S)[nH]c1	1µM	-	0	-	0	0
COc1ccc2[nH]c(-c3ccccc3)c(CCNC(C)=O)c2c1	?	-	-	?	0	0
CCN(CC)CCCC(C)n1c(-c2ccccc2)nc2c(N3CCOCC3)nc(C)nc21 (centres undefined)	?	-	-	0	0	0
CCOc1ccc(NS(=O)(=O)c2ccc(OC)c(C)c2)cc1	?	0	0	0	0	0
Cc1onc(-c2ccccc2)c1C(=O)Nc1nnc(N2CCCCCC2)s1	?	-108	0	0	0	0[10 µM]
CCOC(=O)C1=C(c2cccc(F)c2)NC(=S)NC1C (centres undefined)	1.6µM	0	0	0	0	0
COc1ccc(O[C@H]2C=C[C@@H](c3ccccc3)O[C@H]2COC(=O)CC/C(C)=N\O[C@@H](C)c2cn([C@H](CO)Cc3ccccc3)nn2)cc1	0[13.5 µM]	-	-	-	0[13.1 µM]	?
CC1(C)CNC(=O)c2sc(NC(=O)c3ccccc3Cl)nc2C1	12.6µM	-	0[9.22 µM]	-	0	0[10 µM]
O=C(COC(=O)c1c2c(nc3ccccc13)CCCCC2)c1ccc(Cl)s1	0	0	0	0	0	0[10 µM]
COc1ccccc1N1CCN(C(=O)CSc2nc3ncnc(N)c3[nH]2)CC1	28µM	?	0	0	0	0
CN1c2ccccc2C(C)(C)C12CC(c1cccc(S(=O)(=O)N3CCCC3)c1)=NO2 (centres undefined)	0	-117	0	0	0	0[10 µM]
Cc1cc(C)n(C(C)n2nc(C)cc2C)n1	0	0	0	0	0	0[10 µM]
Cc1ccc(C(=O)N2CCN(c3ccccn3)CC2)cc1[N+](=O)[O-]	?	-	0[9.22 µM]	-	0	0
C/C(CC/C(C)=N/O)=N/O	0[13.5 µM]	-	-	0	-	0[10 µM]
Cc1ccc(N2C(=O)CC(N(O)C3CC(=O)N(c4ccc(C)cc4)C3=O)C2=O)cc1 (centres undefined)	2.8µM	0	0	32µM	0	0
Nc1nc(SCC(=O)N2CCc3ccccc32)[nH]c(=O)c1-c1ccccc1	?	-106.5	0	0	0	?
O=S1(=O)N=C(Nc2ccc(O)c(CN3CCCCC3)c2)c2ccccc21	0	?	0	0	0	0
Cc1nc([N+](=O)[O-])c(SCC(N)=O)n1Cc1ccccc1	?	-	0[9.22 µM]	-	0	0[10 µM]
CC1(C)CC(=O)C(c2c[nH]c3ccccc23)C(=O)C1	20µM	-	0[9.22 µM]	-	0	0[10 µM]
Cc1ccc(-c2cc(C(=O)NCC3CCCO3)no2)cc1 (centres undefined)	?	0	0	14.1µM	0	0
CCC(=O)c1ccc2c(c1)OCCO2	-	-	0[9.22 µM]	-	0	0[10 µM]
